The list is not random: actives were taken first. Their share in the collection is about 3.7%.
Autofluor counter = compound fluorescence in toxin protease inhibitor counterscreen | compound autofluorescence counterscreen, microsphere flow cytometry; hits give high values | actives 3.1% (n = 360,000) | fluorescence intensity (concentration not given with the values); in the data active = fluorescence intensity above about 16000; inconclusive = no clear call, values can overlap the other calls
Anthrax LF inh2 = blocks Bacillus anthracis lethal factor protease; P15917; multiplex microsphere protease cleavage assay, LF; inhibition, % at 10 µM; actives 0.12% (n = 360,000); also: plate controls were buffer without enzyme for full effect and enzyme alone for no effect
MazEF act = activators of E. coli MazEF toxin-antitoxin RNase. P0AE70. FAM/BHQ RNA-DNA oligo cleavage fluorescence, 5 h. activation, % at 20 µM. actives 0.32% (n = 350,000). AID 504720; in the data active = activation above about 50%
Target sequence (P0AE70 whole entry, looked up): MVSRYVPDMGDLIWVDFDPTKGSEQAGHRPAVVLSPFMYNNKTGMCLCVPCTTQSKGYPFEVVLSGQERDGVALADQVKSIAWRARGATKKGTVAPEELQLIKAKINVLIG
BoNT-F LC inh = BoNT F light chain protease inhibition | inhibition, % at 10 µM | actives 0.22% (n = 360,000) | Multiplex microsphere protease cleavage assay, flow cytometry; in the data active = inhibition above about 35%, passing the limit was not always enough; inconclusive = no clear call, values can overlap the other calls; also: plate controls were buffer without enzyme for full effect and enzyme alone for no effect
BoNT-A LC inh2 = BoNT A light chain protease inhibition; multiplex microsphere protease substrate cleavage, flow cytometry; inhibition, % at 10 µM; actives 0.17% (n = 360,000); AID 588499; also: plate controls were buffer without enzyme for full effect and enzyme alone for no effect
Numbers without * were called inactive; ? = inconclusive; nt = no result shown. Rule as the data show it, unless noted: active = inhibition above about 30%; inconclusive = no clear call, values can overlap the other calls; inactive = below that.

SMILES | Autofluor counter | Anthrax LF inh2 | MazEF act | BoNT-F LC inh | BoNT-A LC inh2
CC1=NN(c2ccc(C(=O)OC(C)C)cc2)C(=O)/C1=C\C=C\c1ccco1 | 19581* | -5 | -9 | -2 | 2
O=C(Nc1ccc(-c2nc3ccccc3o2)cc1)c1cc(-n2cnnc2)ccc1Cl | 23846* | -1 | -26 | -2 | 0
COc1cc(CO)cc(Br)c1OCC(=O)N1CCCCC1 | 21247* | -4 | 7 | 4 | 3
O=S(=O)(CC(O)(c1ccccc1)c1ccccc1)CC(O)(c1ccccc1)c1ccccc1 | 3827 | -3 | 69* | 0 | 1
O=C(NC12CC3CC(CC(C3)C1)C2)c1cccnc1 | 10972 | 0 | 2 | -1 | 0
O=C(COc1ccccc1)N(Cc1ccccc1)c1nc(-c2ccccc2)cs1 | 21962* | -1 | 4 | 2 | 1
CC1=CC(C)(C)N(C(=O)CSc2nnc(N)s2)c2cc(C)c(C)cc21 | 23062* | -1 | -4 | -3 | 0
Cc1cc(Cl)ccc1NC(=O)CN1C(=O)C(=O)N(C2CCCC2)C1=O | 2941 | -6 | 5 | -1 | 0
CCOc1ccc(NC(=O)CSc2nnc(-c3ccncc3)n2CC2CCCO2)cc1 (configuration not stated) | 3671 | -1 | 1 | -1 | 0
Cc1c(N=Cc2ccc(Br)s2)cccc1[N+](=O)[O-] | 23875* | 0 | -8 | -2 | 0
Cc1ccc(C)c(C(O)c2ncc(-c3ccccc3Cl)[nH]2)c1 (configuration not stated) | 3784 | 1 | nt | -9 | 0
CCOC(=O)C1(C)CCN1C(=O)c1cc(F)cc(F)c1 (configuration not stated) | 3515 | -2 | nt | 2 | 0
CC(C)(C)n1ncc2c(=O)n(Cc3ccc(Cl)cc3Cl)cnc21 | 2480 | 2 | 3 | 2 | 0
CCC(C(=O)NCCc1ccc(S(N)(=O)=O)cc1)c1ccccc1 (configuration not stated) | 3045 | 12 | 3 | -7 | -3
CCNC(=O)C1(C)CCCN(C(=O)C2(c3ccc(Cl)cc3)CCCC2)C1 (configuration not stated) | 2957 | -7 | nt | -3 | 0
CC(=O)c1cccc(NC(=O)CN(c2ccccc2F)S(C)(=O)=O)c1 | 22974* | 0 | 4 | 2 | 1
CCCCC[C@H](C)N1C[C@@H](COCc2ccccc2)Oc2cc(N3CCC[C@H]3C(N)=O)ccc2S1(=O)=O | 4194 | 5 | nt | -5 | -1
CCC(=O)N1Cc2cc(C(=O)N(C)C)nc(-c3cccc(-c4cncnc4)c3)c2[C@@H]1CCO | 5877 | -2 | nt | 0 | 0
c1ccc(Nc2cc(-c3ccccc3)nc3ncnn23)cc1 | 16695* | -4 | 0 | -5 | ?
COc1ccc(N2C(=O)CSC2c2ccc3c(c2)OCO3)cc1 (configuration not stated) | 16403* | 2 | 7 | -2 | -1
N#Cc1ccc(-c2ccccc2)nc1SCC(=O)c1cc2ccccc2oc1=O | 4491 | 0 | 63* | 14 | 1
NC(=O)C1CCN(Cc2nc3ccccc3c(=O)[nH]2)CC1 | 23828* | 1 | 3 | -1 | 0
COC(=O)c1sccc1NC(=O)c1cc(-c2ccc(C)cc2)nc2ccccc12 | 2623 | 0 | -6 | -8 | 0
CC(NCc1ccc(Cl)cc1Cl)C(O)c1ccccc1 (configuration not stated) | 7170 | -1 | 2 | -2 | 0
CC(C)(C)c1ccc(CC(=O)N2CCC2(C)C(=O)Nc2cccc3c2CCCC3)cc1 (configuration not stated) | 3534 | -3 | nt | -3 | 0
SMILES | Autofluor counter | Anthrax LF inh2 | MazEF act | BoNT-F LC inh | BoNT-A LC inh2
O=C(Nc1ncc2c(n1)-c1ccccc1OC2)c1ccc(F)cc1 | 3958 | -7 | 4 | -1 | -1
CCOC(=O)c1sc(NC(=O)CSc2nnc(-c3ccc(OC)cc3)n2CCOC)nc1C | 22333* | -3 | -4 | -1 | 1
Cc1cccc(-c2c3c(=O)n(C)c(=O)n(C)c3cn2-c2ccc(O)cc2)c1 | 20937* | 0 | 7 | -2 | -1
CC(C)n1nnnc1-c1cccc(Cl)c1 | 17953* | -20 | -1 | 8 | 7
Cc1ccc([C@H]2C[C@H](n3cc(-c4ccc(F)cc4)nn3)[C@@H](O)CN2CC2CCCCC2)cc1 | 3419 | 2 | 5 | -6 | 0
N#Cc1ccc(CSc2nnc(Cc3cccs3)n2Cc2ccco2)cc1 | 3336 | 4 | 25 | 4 | 0
COCCNC(=O)/C(C#N)=C1\N=C(NC(=O)c2ccco2)c2ccccc21 | 3723 | 6 | 8 | 1 | 2
CC(C)N1C(=O)S/C(=C/c2cccnc2)C1=O | 22160* | -3 | -1 | 2 | ?
N#CCCN1CCN(C2=NC(=O)C(=C3CCCCC3)S2)CC1 | 22432* | -2 | -1 | 0 | 0
CCOc1ccc(C(CCc2ccccc2)NC(=O)c2ccccc2)cc1OCC (configuration not stated) | 21649* | 2 | -4 | 5 | ?
Cc1cc(C)n(-c2ccc(C(=O)OCC(=O)Nc3ccc(Cl)c(S(=O)(=O)N(C)C)c3)cc2)n1 | 25627* | -2 | 1 | -7 | ?
Cc1ccc2nc(C(Cl)(Cl)Cl)nc(N/N=C/c3ccc([N+](=O)[O-])cc3)c2c1 | 3981 | -2 | 55* | -9 | 2
Cc1ccn2c(NC3CCCCC3)c(-c3cccc(-c4cccc(Cl)c4)c3)nc2c1 | 5417 | -8 | -31 | -2 | 0
Brc1cc2c(cc1C1OCCCO1)OCO2 | 3077 | -1 | -1 | 4 | 0
COC(=O)c1c(NC(=O)C2CC=CCC2C(=O)O)sc(C(N)=O)c1C (configuration not stated) | 2808 | -3 | 0 | -2 | -1
CC(C)n1nnnc1-c1cc(Cl)cc(Cl)c1 | 23056* | -2 | 4 | 0 | 2
COc1ccc(Br)cc1CNCCSc1nnnn1C | 22723* | -1 | 12 | -8 | 0
CCn1c(CNC(=O)COc2c(C)cccc2C)nnc1SCC(=O)Nc1nccs1 | 17164* | -14 | 2 | 10 | 8
CCN(CC)c1ccc(/C=C2/C(=O)c3ccc(C(=O)O)cc3C2=O)cc1 | 4961 | 2 | 74* | -4 | 2
O=C(O)CCCCCNC(=O)CCn1nnc2ccccc2c1=O | 21187* | -2 | -4 | 6 | ?
CN(C)C(=O)c1noc2cc([N+](=O)[O-])ccc12 | 16570* | -7 | 5 | -4 | -1
CC(C)c1[nH]nc2c1C(c1cccs1)C(C#N)=C(N)O2 (configuration not stated) | 20949* | 2 | -4 | -6 | -4
COc1cc(C(=O)N2CCN(S(=O)(=O)c3cccc(F)c3)CC2)ccc1OCC(=O)N1CCOCC1 | ? | -3 | 3 | -5 | -2
COc1ccccc1C(=O)NCCCn1cc(Br)c(C)n1 | 18046* | 3 | 5 | -3 | ?
COC(=O)c1cc(OC)c(OC)cc1NC(=O)Cn1nnc(-c2ccccc2Cl)n1 | 24177* | -2 | -1 | -5 | -2
